Assay [1] can be described thus: qHTS assay to identify small molecule agonists of the sonic hedgehog signaling (Shh) pathway (AID 1259368; calls by dose curve;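 further: NIH/3T3-derived 3T3Gli1-Luc cells carrying a stable Gli1-driven firefly luciferase reporter; series mostly up to about 92 µM; nearly all actives have a fitted effect of over 15% in size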). In outline:
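Cells of a mouse NIH/3T3 clone stably expressing luciferase under the Gli1 transcriptional response element are exposed to test chemicals for 24 hr at 37 C. Pathway activation is detected as a rise in luminescence.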
In general terms: Quantitative high-throughput screening tests each substance at several concentrations.

Assay [2] is described as follows: qHTS assay to identify small molecule antagonists of the sonic hedgehog signaling (Shh) pathway (AID 1259369; calls by dose curve; further: nearly all actives have a fitted effect of over 45% in size). The procedure, abridged: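 Cells are plated and held 4hr at 37 C, compounds (DMSO) are pinned in, conditioned medium is added to stimulate the pathway, and after 24hr luciferase reagent is added for 30min before luminescence is read.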
In assay [3] the target is Estrogen receptor beta (Homo sapiens) (UniProt Q92731). The experiment in a line: qHTS assay to identify small molecule agonists of the estrogen receptor beta (ER-beta) signaling pathway (AID 1259377; active means well fitted activation curve with a large enough effect in the signal ratio in the repeat runs, not every such curve was filed as active; the % refers to the signal ratio). The procedure, abridged: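 In HEK293T cells bearing a UAS-beta-lactamase reporter under ER-beta control, DMSO-delivered compounds were incubated for 16 hr at 37C. Activity was detected as fluorescence 2 hours after LiveBLAzer B/G FRET substrate addition.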

Assay [4] shares this target. The experiment in a line: qHTS assay to identify small molecule antagonists of the estrogen receptor beta (ER-beta) signaling pathway (AID 1259378; active means well fitted inhibition curve with a large enough effect in the signal ratio in the repeat runs, not every such curve was filed as active; the % refers to the signal ratio). The procedure, abridged: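 Antagonist mode: compounds added to beta-lactamase reporter HEK293T ER-beta-UAS cells stimulated with E2 (1nM final), 16 hr at 37C. LiveBLAzer B/G FRET substrate, 2 hours room temperature, fluorescence read-out.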

The nature of assay [5]: qHTS assay to identify small molecule agonists of the estrogen receptor beta (ER-beta) signaling pathway - cell viability counter screen (AID 1259380). Further: nearly all actives have a fitted effect of over 30% in size. The procedure, abridged:
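Cytotoxicity is measured in parallel with the reporter screen: after 16 hr compound exposure at 37C and a 2 hr LiveBLAzer step, CellTiter-Glo is added to the same ER-beta-UAS-bla HEK293T wells and luminescence read after 30 min.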

Assay [6] is described as follows: qHTS assay to identify small molecule antagonists of the estrogen receptor beta (ER-beta) signaling pathway - cell viability counter screen (AID 1259382).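 Further: HEK293T cells carrying ER-beta-UAS-bla reporter stimulated with estradiol; series mostly up to about 92 µM; nearly all actives have a fitted effect of over 55% in size.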 In outline: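 Cytotoxicity counter screen multiplexed with the beta-lactamase antagonist assay: GripTite HEK293T ER-beta-bla cells were treated 16 hr with test chemicals in the presence of 1nM 17-beta-estradiol, and viability was measured by CellTiter-Glo.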

Assay [7] addresses Estrogen receptor (Homo sapiens) (UniProt P03372). The experiment in a line: qHTS assay to identify small molecule agonists of the estrogen receptor alpha (ER-alpha) signaling pathway in the presence of an antagonist (AID 1259383; calls by dose curve; further: top concentration of the series differs between compounds; nearly all actives have a fitted effect of over 15% in size). The procedure, abridged:
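Agonist-mode confirmation in the presence of the ER antagonist ICI-182,780 at 10.0nM final. Breast-derived VM7Luc4E2 reporter cells were exposed to compounds for 22hr, and ERE-driven luciferase was quantified by luminescence.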

Assay [8] is described as follows: qHTS assay to identify small molecule agonists or antagonists of the thyroid stimulating hormone receptor (TSHR) signaling pathway - wild type cell line counter screen (AID 1259384; calls by dose curve). The procedure, abridged: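 Counter screen in untransfected Hek293: compounds (15-point titration, triplicate) plus phosphodiesterase inhibitor Ro20-1724 added after 18 h plating; 30 min RT. Intracellular cAMP via competitive d2/cryptate immunoassay, 1 h incubation.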

Assay [9] deals with Thyrotropin receptor (Homo sapiens) (UniProt P16473). The experiment in a line: qHTS assay to identify small molecule antagonists of the thyroid stimulating hormone receptor (TSHR) signaling pathway (AID 1259385; calls by dose curve; further: nearly all actives have a fitted effect of over 20% in size). The procedure, abridged: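 Antagonist mode: compound-treated TSHR-expressing HEK293 cells were stimulated with 1.5 ng/mL TSH (final) in presence of Ro20-1724 for 30 min at RT. HTRF cAMP detection after 1 h; each compound tested at 15 concentrations, triplicate.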

The nature of assay [10]: qHTS assay to identify small molecule agonists of the estrogen receptor alpha (ER-alpha) signaling pathway in the presence of an antagonist - cell viability counter screen (AID 1259386).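 Further: series mostly up to about 92 µM; cells exposed to compounds for 22 h at 37 °C before the viability read; nearly all actives have a fitted effect of over 30% in size.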 The procedure, abridged: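 Cytotoxicity was measured in parallel with the ERE-luciferase agonist screen, in the same wells. The cells were VM7Luc4E2, which endogenously express ER-alpha, and treatment was with compounds plus 10.0nM ICI-182,780 for 22hr.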

For assay [11], the target named is Progesterone receptor (Homo sapiens) (UniProt P06401). The experiment in a line: qHTS assay to identify small molecule agonists of the progesterone receptor (PR) signaling pathway (AID 1346784; calls by dose curve; further: nearly all actives have a fitted effect of over 30% in size; further: potency means the concentration at half of the fitted maximal effect). The procedure, abridged: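 Using charcoal-stripped serum (2%) to limit endogenous steroids, PR-UAS-bla HEK 293T cells received compounds for 16 hr at 37C after 6 hr plating; beta-lactamase FRET fluorescence was recorded following 2 hr substrate loading at room temperature.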

For assay [12] the target is unchanged. The assay can be described thus: qHTS assay to identify small molecule antagonists of the progesterone receptor (PR) signaling pathway (AID 1346795; active means well fitted inhibition curve with a large enough effect in the signal ratio in the repeat runs, not every such curve was filed as active; the % refers to the signal ratio). The procedure, abridged: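 Inhibition of R5020-induced (1 nM final) beta-lactamase reporter signal in PR-UAS-bla HEK293T cells was scored by FRET fluorescence after overnight (16 hr) compound treatment.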
A short description of assay [13]: qHTS assay to identify small molecule antagonists of the progesterone receptor (PR) signaling pathway - cell viability counter screen (AID 1346798). Further: series mostly up to about 92 µM; nearly all actives have a fitted effect of over 50% in size. The procedure, abridged: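 ATP content as viability readout: CellTiter-Glo luminescence, 30 min room temperature, in PR-UAS-bla HEK293T cells after 16 hr compound/R5020 treatment at 37C and 5% CO2.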
Assay [14] can be described thus: qHTS assay to identify small molecule agonists of the TGF-beta/Smad signaling pathway - cell viability counter screen (AID 1346829). Further: top concentration of the series differs between compounds; nearly all actives have a fitted effect of over 45% in size. In outline:
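Here the cytotoxicity of library compounds is measured in SBE-bla HEK 293T cells treated for 5 hr, using CellTiter-Glo added to wells already read for the beta-lactamase reporter.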

Assay [15] can be described thus: qHTS assay to identify small molecule agonists of the TGF-beta/Smad signaling pathway (AID 1346859; active means well fitted activation curve with a large enough effect in the signal ratio in the repeat runs, not every such curve was filed as active; the % refers to the signal ratio; further: series mostly up to about 77 µM). In outline: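 Stable Smad binding element-beta-lactamase HEK 293T cells; 5 hr compound exposure at 37 C under 5% CO2; 2 hr room-temperature substrate step; fluorescence excited at 405 nm, collected at 460 nm and 530 nm.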
The target of assay [16] is Thyrotropin-releasing hormone receptor (Homo sapiens) (UniProt P34981). The experiment in a line: qHTS assay to identify small molecule antagonists of the thyrotropin-releasing hormone receptor (TRHR) signaling pathway (AID 1346877; active means well fitted inhibition curve with a large enough effect in the repeat runs, not every such curve was filed as active; further: series mostly up to about 51 µM). The procedure, abridged: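 Antagonism is measured as suppression of the calcium response to 1 nM TRH in TRHR-HEK293 cells that have been dye-loaded for 2 h at 37 °C after overnight plating. Each compound is tested at 15 concentrations in triplicate.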

A short description of assay [17]: qHTS assay to identify small molecule agonists of the androgen receptor (AR) signaling pathway in the presence of an antagonist - cell viability counter screen (AID 1259379).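 Further: MDA-kb2 human breast cancer cells carrying an MMTV luciferase reporter; series mostly up to about 92 µM; nearly all actives have a fitted effect of over 25% in size.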 The procedure, abridged: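 Cytotoxicity is assessed by CellTiter-Fluor in MDA-kb2 cells carrying an MMTV-driven luciferase reporter. Cells receive 3.0uM nilutamide plus compounds at 15 concentrations and incubate 16 hr at 37C without CO2 before fluorescence reading.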

Assay [18] can be described thus: qHTS assay to identify small molecule agonists of the progesterone receptor (PR) signaling pathway - cell viability counter screen (AID 1346799; calls by dose curve; further: nearly all actives have a fitted effect of over 45% in size). The procedure, abridged:
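Cytotoxicity in PR-bla HEK293T cells: 16 h compound, 37C; CellTiter-Glo added post-FRET read; luminescence after 30 min RT.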

Assay [19] in a line: qHTS assay to identify small molecule antagonists of the TGF-beta/Smad signaling pathway - cell viability counter screen (AID 1346824). Further: nearly all actives have a fitted effect of over 50% in size. In outline: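 Cytotoxicity counter-screen run in the same wells as the beta-lactamase Smad reporter read: CellTiter-Glo luminescence after 30 min at room temperature. HEK 293T SBE-bla cells had 5 hr compound exposure at 37 C with TGF-beta1 (0.25 ng/mL stock).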

The target of assay [20] is Androgen receptor (Homo sapiens) (UniProt P10275). The experiment in a line: qHTS assay to identify small molecule agonists of the androgen receptor (AR) signaling pathway in the presence of an antagonist (AID 1259381; calls by dose curve; further: nearly all actives have a fitted effect of over 15% in size). In outline: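 Agonist-mode confirmation screen: human MDA-kb2 cells stably expressing luciferase under an MMTV promoter bearing AR and GR response elements, co-treated with 3.0uM nilutamide (final). Luminescence measured after 16hr compound incubation.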

Structures are written as SMILES. “And” between values parts separate entries of the source, which are not always exact repeats. Equal values may be shown once. Inconclusive results are not listed. The source made the active and inactive calls. Unless noted, the call rests on the fitted dose curve; in most records, active means well fitted curve in the direction sought with a large enough effect in the repeat runs; inconclusive means weak or mixed curves; inactive means no such curve, though single readings can be large; an effect the other way counts as inactive or inconclusive.

Chain of Estrogen receptor beta (Homo sapiens) (Q92731 whole entry, looked up): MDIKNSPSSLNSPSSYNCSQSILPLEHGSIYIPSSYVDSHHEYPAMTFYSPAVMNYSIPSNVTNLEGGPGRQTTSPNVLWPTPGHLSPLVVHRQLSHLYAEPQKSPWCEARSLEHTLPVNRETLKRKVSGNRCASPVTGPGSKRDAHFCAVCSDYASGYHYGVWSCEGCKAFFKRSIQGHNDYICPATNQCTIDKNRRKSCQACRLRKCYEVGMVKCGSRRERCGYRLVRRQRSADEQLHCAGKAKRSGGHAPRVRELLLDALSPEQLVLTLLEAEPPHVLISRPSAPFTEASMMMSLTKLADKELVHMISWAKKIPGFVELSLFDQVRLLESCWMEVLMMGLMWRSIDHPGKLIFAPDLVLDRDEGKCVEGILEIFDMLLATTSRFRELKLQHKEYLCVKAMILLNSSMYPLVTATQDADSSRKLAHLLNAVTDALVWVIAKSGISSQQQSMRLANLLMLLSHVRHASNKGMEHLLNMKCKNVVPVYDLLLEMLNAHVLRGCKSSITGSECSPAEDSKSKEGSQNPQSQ
Chain of Progesterone receptor (Homo sapiens) (P06401 whole entry, looked up): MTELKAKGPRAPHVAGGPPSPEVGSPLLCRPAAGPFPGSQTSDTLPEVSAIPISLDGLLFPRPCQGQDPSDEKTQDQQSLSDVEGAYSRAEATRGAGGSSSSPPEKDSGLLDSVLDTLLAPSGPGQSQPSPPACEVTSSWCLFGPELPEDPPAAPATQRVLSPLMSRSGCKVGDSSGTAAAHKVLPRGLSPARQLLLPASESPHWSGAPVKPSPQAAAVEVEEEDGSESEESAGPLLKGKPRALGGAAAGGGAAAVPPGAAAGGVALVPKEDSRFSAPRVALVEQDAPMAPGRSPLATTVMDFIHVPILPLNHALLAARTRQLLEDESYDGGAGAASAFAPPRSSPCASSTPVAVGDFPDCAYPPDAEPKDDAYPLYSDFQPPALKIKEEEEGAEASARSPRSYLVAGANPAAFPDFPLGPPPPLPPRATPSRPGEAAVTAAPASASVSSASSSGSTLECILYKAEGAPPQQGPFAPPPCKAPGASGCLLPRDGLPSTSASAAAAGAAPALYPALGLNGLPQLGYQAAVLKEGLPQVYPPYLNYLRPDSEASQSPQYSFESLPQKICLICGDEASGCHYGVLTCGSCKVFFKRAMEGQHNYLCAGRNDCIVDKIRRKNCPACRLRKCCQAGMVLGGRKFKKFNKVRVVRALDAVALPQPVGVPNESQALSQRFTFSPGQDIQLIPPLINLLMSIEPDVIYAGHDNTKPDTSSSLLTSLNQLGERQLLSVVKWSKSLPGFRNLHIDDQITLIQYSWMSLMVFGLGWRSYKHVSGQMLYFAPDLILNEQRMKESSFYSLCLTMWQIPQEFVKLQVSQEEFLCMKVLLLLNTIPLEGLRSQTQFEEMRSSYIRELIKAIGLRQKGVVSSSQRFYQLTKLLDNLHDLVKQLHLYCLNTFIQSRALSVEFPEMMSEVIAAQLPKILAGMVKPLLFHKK
Chain of Estrogen receptor (Homo sapiens) (P03372 whole entry, looked up): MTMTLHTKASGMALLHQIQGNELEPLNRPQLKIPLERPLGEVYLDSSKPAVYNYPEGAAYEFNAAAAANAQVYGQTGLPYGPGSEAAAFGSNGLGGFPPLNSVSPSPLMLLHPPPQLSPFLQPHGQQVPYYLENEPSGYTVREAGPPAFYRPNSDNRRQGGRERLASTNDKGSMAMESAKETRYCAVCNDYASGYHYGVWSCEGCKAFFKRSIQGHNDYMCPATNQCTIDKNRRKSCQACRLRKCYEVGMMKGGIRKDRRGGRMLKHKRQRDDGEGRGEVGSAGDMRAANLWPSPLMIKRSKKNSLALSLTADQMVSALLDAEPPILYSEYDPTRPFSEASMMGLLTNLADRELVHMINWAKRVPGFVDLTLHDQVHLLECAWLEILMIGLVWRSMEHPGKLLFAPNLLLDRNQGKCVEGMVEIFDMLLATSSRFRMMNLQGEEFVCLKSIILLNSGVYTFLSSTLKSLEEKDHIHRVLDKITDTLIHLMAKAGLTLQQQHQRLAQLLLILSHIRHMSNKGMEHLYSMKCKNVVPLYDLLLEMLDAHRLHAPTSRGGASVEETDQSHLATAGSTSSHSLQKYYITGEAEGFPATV
Chain of Thyrotropin-releasing hormone receptor (Homo sapiens) (P34981 whole entry, looked up): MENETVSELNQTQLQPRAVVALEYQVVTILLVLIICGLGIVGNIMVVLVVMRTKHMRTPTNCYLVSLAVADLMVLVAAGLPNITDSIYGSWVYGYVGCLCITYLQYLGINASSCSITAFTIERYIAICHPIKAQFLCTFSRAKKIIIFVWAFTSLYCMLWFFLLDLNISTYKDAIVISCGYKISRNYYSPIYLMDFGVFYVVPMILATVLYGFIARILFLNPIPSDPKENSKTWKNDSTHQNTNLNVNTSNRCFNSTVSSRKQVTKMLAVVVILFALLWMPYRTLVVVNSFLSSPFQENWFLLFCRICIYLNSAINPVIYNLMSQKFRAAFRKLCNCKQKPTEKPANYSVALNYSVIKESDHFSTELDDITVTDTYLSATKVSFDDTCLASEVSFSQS
Chain of Thyrotropin receptor (Homo sapiens) (P16473 whole entry, looked up): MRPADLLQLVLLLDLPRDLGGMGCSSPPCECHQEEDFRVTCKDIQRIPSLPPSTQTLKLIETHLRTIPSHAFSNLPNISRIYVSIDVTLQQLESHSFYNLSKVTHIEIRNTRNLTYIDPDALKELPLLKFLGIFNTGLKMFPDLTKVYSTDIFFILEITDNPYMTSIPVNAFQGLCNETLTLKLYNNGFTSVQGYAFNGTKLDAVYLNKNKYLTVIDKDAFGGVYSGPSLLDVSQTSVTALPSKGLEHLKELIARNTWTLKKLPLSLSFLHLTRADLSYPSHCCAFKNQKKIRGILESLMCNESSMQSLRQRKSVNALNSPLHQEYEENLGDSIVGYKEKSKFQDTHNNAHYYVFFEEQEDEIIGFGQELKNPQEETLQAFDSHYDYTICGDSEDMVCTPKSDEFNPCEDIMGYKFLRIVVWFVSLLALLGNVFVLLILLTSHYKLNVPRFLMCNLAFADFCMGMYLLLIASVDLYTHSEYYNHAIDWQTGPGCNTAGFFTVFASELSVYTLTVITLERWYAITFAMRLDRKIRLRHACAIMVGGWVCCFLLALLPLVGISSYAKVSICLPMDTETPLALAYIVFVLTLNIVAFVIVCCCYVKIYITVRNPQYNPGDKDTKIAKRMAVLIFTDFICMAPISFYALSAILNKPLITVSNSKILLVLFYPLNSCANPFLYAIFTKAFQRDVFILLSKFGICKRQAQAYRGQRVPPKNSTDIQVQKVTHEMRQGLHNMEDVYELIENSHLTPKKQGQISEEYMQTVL
Chain of Androgen receptor (Homo sapiens) (P10275 whole entry, looked up): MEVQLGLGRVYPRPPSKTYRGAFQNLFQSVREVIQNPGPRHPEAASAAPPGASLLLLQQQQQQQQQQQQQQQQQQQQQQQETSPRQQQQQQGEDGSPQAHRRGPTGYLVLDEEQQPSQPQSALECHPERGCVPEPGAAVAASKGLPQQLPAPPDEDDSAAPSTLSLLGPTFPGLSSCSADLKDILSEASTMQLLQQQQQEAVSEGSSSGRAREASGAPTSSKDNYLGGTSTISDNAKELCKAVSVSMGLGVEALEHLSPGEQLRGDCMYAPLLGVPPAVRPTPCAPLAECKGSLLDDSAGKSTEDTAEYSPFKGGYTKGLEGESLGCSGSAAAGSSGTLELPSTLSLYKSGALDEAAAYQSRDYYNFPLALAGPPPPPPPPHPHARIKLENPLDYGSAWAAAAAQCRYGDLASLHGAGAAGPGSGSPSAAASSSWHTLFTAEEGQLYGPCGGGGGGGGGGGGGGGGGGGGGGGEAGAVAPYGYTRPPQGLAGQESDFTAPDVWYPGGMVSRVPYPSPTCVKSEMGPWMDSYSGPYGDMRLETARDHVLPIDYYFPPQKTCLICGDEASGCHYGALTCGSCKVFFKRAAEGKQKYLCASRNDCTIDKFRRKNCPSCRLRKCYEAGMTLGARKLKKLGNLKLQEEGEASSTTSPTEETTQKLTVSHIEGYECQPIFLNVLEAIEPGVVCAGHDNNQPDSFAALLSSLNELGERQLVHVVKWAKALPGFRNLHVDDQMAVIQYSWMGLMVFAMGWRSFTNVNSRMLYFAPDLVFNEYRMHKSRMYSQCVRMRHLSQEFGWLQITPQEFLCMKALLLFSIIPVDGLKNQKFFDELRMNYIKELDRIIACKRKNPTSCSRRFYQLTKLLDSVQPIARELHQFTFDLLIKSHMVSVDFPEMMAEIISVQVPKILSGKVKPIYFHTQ

Regarding `CC1(C)O[C@@H]2C[C@H]3[C@@H]4C[C@H](F)C5=CC(=O)CC[C@]5(C)[C@H]4[C@@H](O)C[C@]3(C)[C@]2(C(=O)CO)O1`, the compound was called inactive in [1], in assay [8], in [9], in assay [15] and in assay [16]. In addition, the Potency entry in assay [2], in assay [3], in assay [4], in assay [5], in assay [6] and in assay [7] was “inactive” each time. The Potency result in assay [10], in [12], in assay [13] and in assay [14] was “inactive” throughout. Moreover, the Potency in assay [11] is 5.4 nM (active) and 6 nM (active).

Turning to `O=C(O)c1ccc([N+](=O)[O-])cc1`, the call in assay [1], in assay [15] and in assay [16] was inactive. Moreover, the Potency result in assay [2], in assay [3], in assay [4], in assay [17], in assay [5] and in assay [6] was “inactive” each time. Further, the Potency result in assay [10], in assay [11], in assay [12], in [13], in [18] and in [19] was “inactive” each time. Moreover, the Potency entry in assay [14] is “inactive”.

Consider `CCc1ccc(O)cc1`, for which the call in assay [1], in [8], in assay [9] and in assay [15] was inactive. The Potency entry in assay [2], in assay [3], in assay [4], in [17], in [5] and in assay [20] was “inactive” throughout. In addition, the Potency entry in assay [6], in [10], in [11], in [12], in assay [13] and in assay [18] was “inactive” each time. Further, the Potency result in assay [19] and in assay [14] was “inactive” each time.

On to `CC(=O)CCc1ccccc1`, for which the outcome in assay [1], in assay [8], in assay [9] and in [15] was inactive. The Potency entry in assay [2], in assay [3], in assay [4], in assay [5], in assay [6] and in [10] was “inactive” each time. Also, the Potency result in assay [11], in assay [12], in [13], in assay [19] and in assay [14] was “inactive” throughout.

`Cc1ccc(C(=O)O)o1`: the compound was classed as inactive in assay [1], in assay [8], in [9] and in [15]. For the same compound, the Potency entry in [2], in assay [3], in assay [4], in assay [17], in assay [5] and in [6] was “inactive” in each case. For the same compound, the Potency result in [10], in [11], in assay [12], in assay [13], in [18] and in assay [19] was “inactive” in each case. Also, the Potency result in assay [14] is “inactive”.

`CCCCC(CC)COC(C)=O` (stereo unspecified): the compound was called inactive in [1], in assay [8], in assay [9], in assay [15] and in [16]. Also, the Potency result in [2], in assay [3], in [4], in [17], in [5] and in assay [6] was “inactive” each time. Further, the Potency result in assay [10], in assay [11], in [12], in assay [13], in assay [18] and in assay [19] was “inactive” each time. For the same compound, the Potency result in assay [14] is “inactive”.

Turning to `CCCCOCCOCCOC(=O)CCCCC(=O)OCCOCCOCCCC`, the call in assay [1], in assay [8], in [9], in [15] and in assay [16] was inactive. For the same compound, the Potency entry in assay [2], in [3], in [4], in assay [5], in [6] and in assay [7] was “inactive” in each case. Also, the Potency entry in [10], in assay [11], in assay [12], in assay [13] and in assay [14] was “inactive” each time.

The record behind these values is PubChem BioAssay (Tox21).
